Measurements as given in the supplement of paper PMC5641865, “A screen for kinase inhibitors identifies antimicrobial imidazopyridine aminofurazans as specific inhibitors of the Listeria monocytogenes PASTA kinase PrkA” (The Journal of Biological Chemistry, 2017).
± gives the standard deviation of the averaged measurements.

Tested on: Listeria monocytogenes 10403S
Experiment: growth inhibition relative to ceftriaxone-alone control; higher = stronger potentiation of ceftriaxone growth inhibition
Conditions: 10 µM; ceftriaxone 1 ug/ml; 12 h
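Further: End-point A600 read in BHI broth at 37 °C with 2% DMSO, inhibition computed as (1 − OD with compound plus ceftriaxone ÷ OD with ceftriaxone only) × 100.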

SMILES	growth inhibition
CC(C)(C)c1cc(/C=C(\C#N)C(N)=S)cc(C(C)(C)C)c1O [Tyrphostin AG 879 (AG 879)]	72.8 ± 30%
CCn1c(-c2nonc2N)nc2ccncc21	-0.136 ± 1.1%
COc1cc(Nc2ncc(F)c(Nc3ccc4c(n3)N(COP(=O)(O)O)C(=O)C(C)(C)O4)n2)cc(OC)c1OC	10.1 ± 12%
CCCCOc1c(C(=O)c2c(F)cc(C)cc2F)c[nH]c2nncc1-2	-6.78 ± 8.6%
NS(=O)(=O)c1ccc(N/N=C2\C(=O)Nc3cccc(CCc4ccncc4)c32)cc1	-4.56 ± 8.2%
COc1cc2ncn(-c3cc(OCc4ccccc4S(C)(=O)=O)c(C#N)s3)c2cc1OC	12.7 ± 3%
CCn1c(-c2nonc2N)nc2c(C#CC(C)(C)O)nc(OCCNC)cc21	41.3 ± 18%
CCN1CCC(CC(=O)Nc2n[nH]c3nnc(-c4cccc(F)c4F)cc23)CC1	7 ± 6.8%
CC1=C(C(=O)Nc2ccc3[nH]ncc3c2)C(c2ccc3ccccc3c2)CC(=O)N1 (stereo not drawn)	11.5 ± 2.3%
Nc1nccc(-c2c(-c3ccc(F)cc3)ncn2CCCN2CCOCC2)n1	-1.02 ± 0.073%
CCCN1CCC(Oc2cc(Nc3nc(Nc4cccc(F)c4C(N)=O)c4cc[nH]c4n3)c(OC)cc2Cl)CC1	-13.1 ± 20%
O=C(Nc1c[nH]nc1-c1nc2ccc(CN3CCOCC3)cc2[nH]1)NC1CC1	55.7 ± 25%
CCOc1cc2ncc(C#N)c(Nc3ccc(OCc4ccccn4)c(Cl)c3)c2cc1NC(=O)/C=C/CN(C)C [Neratinib (HKI-272)]	12.3 ± 9.7%
Cc1csc(-c2nnc(Nc3ccc(Oc4ncccc4-c4ccnc(N)n4)cc3)c3ccccc23)c1	64 ± 34%
COc1ccc(Nc2ncc(-c3ccccc3)o2)cc1OC	10.7 ± 3.4%
COc1cc(N2CCN(C(C)C)CC2)ccc1Nc1nc(Nc2cccc3ncccc23)c2cc[nH]c2n1	-2.19 ± 2.3%
CS(=O)(=O)CCNCc1ccc(-c2ccc3ncnc(Nc4ccc(OCc5ccccc5)c(C(F)(F)F)c4)c3c2)o1	-5.15 ± 0.36%
CN(c1ccc(NC(=O)Nc2ccc(OC(F)(F)F)cc2)cc1)c1ccnc(Nc2cccc(S(N)(=O)=O)c2)n1	-3.28 ± 2%
COc1ccc(-c2oc3ncnc(N)c3c2-c2ccc(NC(=O)Nc3cc(C(F)(F)F)ccc3F)cc2)cc1	-3.49 ± 7.6%

SMILES	growth inhibition
CC1(C)CNc2cc(NC(=O)c3cccnc3NCc3ccncc3)ccc21 [Motesanib Diphosphate (AMG-706)]	22.2 ± 22%
CN(c1ncccc1CNc1nc(Nc2ccc3c(c2)CC(=O)N3)ncc1C(F)(F)F)S(C)(=O)=O	41.8 ± 28%
Fc1cccc(COc2ccc(Nc3ncnc4cc(-c5ccc[nH]5)sc34)cc2Cl)c1	7.47 ± 4%
CCn1c(-c2nonc2N)nc2cncc(C(=O)N3CC[C@H](N)C3)c21	7.57 ± 2.1%
C[C@@H](Oc1cc(-c2cnn(C3CCNCC3)c2)cnc1N)c1c(Cl)ccc(F)c1Cl	94.9 ± 5.1%
Cc1ncc(-c2ccnc(Nc3ccc(S(C)(=O)=O)cc3)n2)n1C(C)C	97.4 ± 2.4%
COc1cc(Nc2ncc3c(C)nc(-c4cccc(C(F)(F)F)c4)n3n2)cc(OC)c1OC	-2.03 ± 8.5%
Fc1ccc(-c2ncn(C3CCNCC3)c2-c2ccnc(Oc3ccc4c(c3)OCO4)n2)cc1	-3.86 ± 1.5%
CC(=O)Nc1cccc(C#Cc2cncnc2Nc2ccc(OCc3cccc(F)c3)c(Cl)c2)c1	-15 ± 2.5%
COC(=O)Nc1nc2ccc(Sc3ccc(NC(=O)Nc4cc(C(F)(F)F)ccc4F)cc3)cc2[nH]1	-12.7 ± 13%
C=CC(=O)Nc1cccc(Sc2nc(Nc3ccc(N4CCN(C)CC4)cc3)ncc2Cl)c1	94.1 ± 1.1%
Nc1nccc(-c2c(-c3ccc(F)cc3)nn3cc(C(F)(F)F)ccc23)n1	-7.97 ± 19%
Cc1ccc2c(c1)/C(=N/Nc1ccc(S(N)(=O)=O)cc1)C(=O)N2	2.4 ± 3.2%
Cn1cc(C=C2C(=O)Nc3cccnc32)c2ccccc21	-13 ± 19%
Cc1ccc(F)c(NC(=O)Nc2ccc(-c3cccc4[nH]nc(N)c34)cc2)c1 [Linifanib (ABT-869)]	29.9 ± 19%
Cc1ccc2c(-c3ccnc(Nc4ccccc4)n3)c(-c3ccc(F)cc3)nn2n1	-6.27 ± 1.4%
COc1cccc(-n2ncc3c(N/N=C/c4ccc(C)cc4)ncnc32)c1	-9.19 ± 0.67%
O=C(NC1CCNCC1)c1n[nH]cc1NC(=O)c1c(Cl)cccc1Cl	13.4 ± 5.9%
CCn1c(-c2nonc2N)nc2ccccc21	-9.18 ± 6.6%
